Results on five molecules are retold here after PubChem BioAssay.

Experiment [1] can be described thus: small molecules captured by biotinylated probe aFSTL3 – biochemical, small-molecule microarray, fluorescence 635/667, stem cell growth factor project, primary screen (AID 1064).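 Further: measures binding of the biotinylated anti-FSTL3 antibody to printed compounds.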 The note with it: higher = more signal.
A short description of experiment [2]: binders from COS7 lysate, DM2A8 probe, primary screen, torsin A project, cell lysate, small-molecule microarray, fluorescence 635/667 (AID 1065). The note with it: higher = more signal, COS7 lysate expressing mutant human TOR1A.
Experiment [3] is described as follows: small molecules captured by biotinylated probe aFGF2 – biochemical, small-molecule microarray, fluorescence 635/667, stem cell growth factor project, primary screen (AID 1067).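 Further: measures binding of biotinylated aFGF2 protein to printed compounds on slides; z-score merges feature fluorescence and signal-to-noise across triplicate slides.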 As to conditions: higher = more signal.
Experiment [4] is described as follows: small molecules captured by biotinylated probe aFGF10 – biochemical, small-molecule microarray, fluorescence 635/667, stem cell growth factor project, primary screen (AID 1071).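 Further: score merges 667 nm spot intensity and signal to noise from triplicate slides.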 The note with it: higher = more signal.
In experiment [5] the target is Neurogenic locus notch homolog protein 2 (Homo sapiens) (UniProt Q04721). The experiment in a line: small molecules binding Notch2 protein – biochemical, small-molecule microarray, 635 nm fluorescence, stem cell growth factors, primary screen (AID 1073). The note with it: higher = more signal.
Experiment [6] has as its target Pro-neuregulin-1, membrane-bound isoform (Homo sapiens) (UniProt Q02297). The experiment can be described thus: small molecules binding neuregulin-1 protein – biochemical, small-molecule microarray, fluorescence 635/667, psychiatric disease protein project, primary screen (AID 1075).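 Further: score combines 667 nm spot fluorescence with signal to noise.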 As to conditions: NRG1 binding, 635 nm fluorescence, higher = more signal.
Experiment [7] relates to Neuregulin-1 EGF-like domain. The experiment can be described thus: small molecules binding NRG1 EGF domain – biochemical, small-molecule microarray, 635 nm fluorescence, primary screen (AID 1081).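 Further: binding of the protein to compounds printed on small-molecule microarray slides.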 As to conditions: higher = more signal.
Experiment [8] can be described thus: FRG1 expression reporter modulators in myotubes – cell-based, C2C12 myotubes, firefly/Renilla luciferase, luminescence, FRG1 inhibition for FSHD, primary screen (AID 1084). The note with it: FRG1 promoter luciferase, higher = more signal, called active from +8 up or from −8 down.
Experiment [9] is described as follows: small molecules captured by biotinylated probe aFST – biochemical, small-molecule microarray, fluorescence 635/667, stem cell growth factor project, primary screen (AID 1086).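 Further: score merges 667 nm fluorescence with signal-to-noise of each printed compound spot.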 As to conditions: higher = more signal.
A short description of experiment [10]: binders of probe aHhip on microarray, primary screen, stem cell growth factor project, biochemical, small-molecule microarray, fluorescence 635/667 (AID 1087).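 Further: score merges spot fluorescence at 667nm with spot signal to noise ratio.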 The note with it: higher = more signal.
Experiment [11] relates to PRMT1 (protein arginine N-methyltransferase 1). The experiment can be described thus: small molecules binding arginine methyltransferase PRMT1 – biochemical, small-molecule microarray, 635 nm fluorescence, primary screen (AID 1088).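 Further: binding of Prmt1 protein to compounds spotted on small-molecule microarray slides.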 As to conditions: higher = more signal.
Experiment [12] in a line: growth effects on S. cerevisiae YJM789 – YJM789 clinical isolate, OD600, 24 h, basal, primary screen (AID 1089).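 Further: growth of clinical yeast isolate S. cerevisiae YJM 789 seeded 1000 cells per well; test concentration not given here.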 The note with it: higher = more signal, called active from +8 up or from −8 down.
The nature of experiment [13]: S. pombe growth modifiers, basal conditions – strain 972, OD600, 24 h, no modulator, primary screen (AID 1090).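 Further: basal condition with compound alone and no growth modifier present; test concentration not given here.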 The note with it: S. pombe 972 growth, higher = more signal, called active from +8 up or from −8 down.
Experiment [14] is described as follows: budding yeast growth modifiers under rapamycin – strain BY4716, OD600, 96 h, primary screen (AID 1091). Further: test concentration not given here. As to conditions: S. cerevisiae BY4716 + rapamycin, higher = more signal, called active from +8 up or from −8 down.
In experiment [15] the target is Torsin-1A-interacting protein 2 (Homo sapiens) (UniProt Q8NFQ8). The experiment can be described thus: small molecules binding lysate-expressed LULL1 – cell lysate, human LULL1 lysate, 635/667 nm fluorescence, primary screen (AID 1092).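 Further: probe is lysate of COS7 cells overexpressing human LULL1; score merges per-feature 667 nm fluorescence with signal-to-noise.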 The note with it: small-molecule microarray, hLULL1 lysate binding, 635 nm fluorescence; higher = more signal.
Experiment [16] can be described thus: optical density change of DRC41 E. coli – strain DRC41, OD650, 24 h, E. coli filamentation project, primary screen (AID 1093).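 Further: MC1000 strain lacking acrAB efflux and sulA so SOS filamentation is blocked; test concentration not given here.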 The note with it: E. coli DRC41 growth, higher = more signal, called active from +8 up or from −8 down.
The nature of experiment [17]: probe aLefty2 binding to arrayed compounds – biochemical, biotinylated probe, 635/667 nm fluorescence, primary screen (AID 1094).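 Further: score merges spot fluorescence near 667 nm with spot signal-to-noise ratio.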 The note with it: small-molecule microarray, higher = more signal.
The test system of experiment [18] is Noggin (protein binding on small-molecule microarray). The experiment in a line: small molecules binding Noggin protein – biochemical, 635/667 nm fluorescence, primary screen (AID 1095).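 Further: score merges 667 nm feature fluorescence with signal to noise over triplicate slides.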 As to conditions: 635 nm fluorescence, higher = more signal.
Experiment [19] addresses Neurogenic locus notch homolog protein 3 (Homo sapiens) (UniProt Q9UM47). The experiment in a line: small molecules binding NOTCH3 protein – biochemical, 635/667 nm fluorescence, primary screen (AID 1096). As to conditions: small-molecule microarray, 635 nm fluorescence, higher = more signal.
A short description of experiment [20]: probe aEGFR binding to arrayed compounds – biochemical, biotinylated probe, 635/667 nm fluorescence, primary screen (AID 1097).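 Further: probe is a biotinylated anti-EGFR antibody binding compounds printed on slides; score combines fluorescence near 667 nm and signal to noise of each spot.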 The note with it: small-molecule microarray, higher = more signal.

Calls of active or inactive are those of the source.

Pro-neuregulin-1, membrane-bound isoform (Homo sapiens), sequence (Q02297 whole entry, looked up, the tested form may be a part, canonical isoform): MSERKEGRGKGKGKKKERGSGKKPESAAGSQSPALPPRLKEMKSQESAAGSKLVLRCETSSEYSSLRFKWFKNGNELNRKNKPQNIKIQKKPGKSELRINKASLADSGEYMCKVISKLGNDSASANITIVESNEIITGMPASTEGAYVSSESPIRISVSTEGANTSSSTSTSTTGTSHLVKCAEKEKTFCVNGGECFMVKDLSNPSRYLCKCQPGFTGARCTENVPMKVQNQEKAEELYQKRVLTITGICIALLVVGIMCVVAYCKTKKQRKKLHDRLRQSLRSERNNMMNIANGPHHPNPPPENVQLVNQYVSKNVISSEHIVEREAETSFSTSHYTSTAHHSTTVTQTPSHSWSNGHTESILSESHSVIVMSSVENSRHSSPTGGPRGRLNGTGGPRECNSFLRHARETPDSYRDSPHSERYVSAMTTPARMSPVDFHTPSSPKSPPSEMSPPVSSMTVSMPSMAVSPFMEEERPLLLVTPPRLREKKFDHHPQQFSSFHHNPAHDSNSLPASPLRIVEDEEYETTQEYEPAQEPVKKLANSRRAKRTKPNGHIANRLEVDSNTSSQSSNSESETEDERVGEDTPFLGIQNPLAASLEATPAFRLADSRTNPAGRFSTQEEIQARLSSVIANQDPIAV
Neurogenic locus notch homolog protein 2 (Homo sapiens), sequence (Q04721 whole entry, looked up, canonical isoform): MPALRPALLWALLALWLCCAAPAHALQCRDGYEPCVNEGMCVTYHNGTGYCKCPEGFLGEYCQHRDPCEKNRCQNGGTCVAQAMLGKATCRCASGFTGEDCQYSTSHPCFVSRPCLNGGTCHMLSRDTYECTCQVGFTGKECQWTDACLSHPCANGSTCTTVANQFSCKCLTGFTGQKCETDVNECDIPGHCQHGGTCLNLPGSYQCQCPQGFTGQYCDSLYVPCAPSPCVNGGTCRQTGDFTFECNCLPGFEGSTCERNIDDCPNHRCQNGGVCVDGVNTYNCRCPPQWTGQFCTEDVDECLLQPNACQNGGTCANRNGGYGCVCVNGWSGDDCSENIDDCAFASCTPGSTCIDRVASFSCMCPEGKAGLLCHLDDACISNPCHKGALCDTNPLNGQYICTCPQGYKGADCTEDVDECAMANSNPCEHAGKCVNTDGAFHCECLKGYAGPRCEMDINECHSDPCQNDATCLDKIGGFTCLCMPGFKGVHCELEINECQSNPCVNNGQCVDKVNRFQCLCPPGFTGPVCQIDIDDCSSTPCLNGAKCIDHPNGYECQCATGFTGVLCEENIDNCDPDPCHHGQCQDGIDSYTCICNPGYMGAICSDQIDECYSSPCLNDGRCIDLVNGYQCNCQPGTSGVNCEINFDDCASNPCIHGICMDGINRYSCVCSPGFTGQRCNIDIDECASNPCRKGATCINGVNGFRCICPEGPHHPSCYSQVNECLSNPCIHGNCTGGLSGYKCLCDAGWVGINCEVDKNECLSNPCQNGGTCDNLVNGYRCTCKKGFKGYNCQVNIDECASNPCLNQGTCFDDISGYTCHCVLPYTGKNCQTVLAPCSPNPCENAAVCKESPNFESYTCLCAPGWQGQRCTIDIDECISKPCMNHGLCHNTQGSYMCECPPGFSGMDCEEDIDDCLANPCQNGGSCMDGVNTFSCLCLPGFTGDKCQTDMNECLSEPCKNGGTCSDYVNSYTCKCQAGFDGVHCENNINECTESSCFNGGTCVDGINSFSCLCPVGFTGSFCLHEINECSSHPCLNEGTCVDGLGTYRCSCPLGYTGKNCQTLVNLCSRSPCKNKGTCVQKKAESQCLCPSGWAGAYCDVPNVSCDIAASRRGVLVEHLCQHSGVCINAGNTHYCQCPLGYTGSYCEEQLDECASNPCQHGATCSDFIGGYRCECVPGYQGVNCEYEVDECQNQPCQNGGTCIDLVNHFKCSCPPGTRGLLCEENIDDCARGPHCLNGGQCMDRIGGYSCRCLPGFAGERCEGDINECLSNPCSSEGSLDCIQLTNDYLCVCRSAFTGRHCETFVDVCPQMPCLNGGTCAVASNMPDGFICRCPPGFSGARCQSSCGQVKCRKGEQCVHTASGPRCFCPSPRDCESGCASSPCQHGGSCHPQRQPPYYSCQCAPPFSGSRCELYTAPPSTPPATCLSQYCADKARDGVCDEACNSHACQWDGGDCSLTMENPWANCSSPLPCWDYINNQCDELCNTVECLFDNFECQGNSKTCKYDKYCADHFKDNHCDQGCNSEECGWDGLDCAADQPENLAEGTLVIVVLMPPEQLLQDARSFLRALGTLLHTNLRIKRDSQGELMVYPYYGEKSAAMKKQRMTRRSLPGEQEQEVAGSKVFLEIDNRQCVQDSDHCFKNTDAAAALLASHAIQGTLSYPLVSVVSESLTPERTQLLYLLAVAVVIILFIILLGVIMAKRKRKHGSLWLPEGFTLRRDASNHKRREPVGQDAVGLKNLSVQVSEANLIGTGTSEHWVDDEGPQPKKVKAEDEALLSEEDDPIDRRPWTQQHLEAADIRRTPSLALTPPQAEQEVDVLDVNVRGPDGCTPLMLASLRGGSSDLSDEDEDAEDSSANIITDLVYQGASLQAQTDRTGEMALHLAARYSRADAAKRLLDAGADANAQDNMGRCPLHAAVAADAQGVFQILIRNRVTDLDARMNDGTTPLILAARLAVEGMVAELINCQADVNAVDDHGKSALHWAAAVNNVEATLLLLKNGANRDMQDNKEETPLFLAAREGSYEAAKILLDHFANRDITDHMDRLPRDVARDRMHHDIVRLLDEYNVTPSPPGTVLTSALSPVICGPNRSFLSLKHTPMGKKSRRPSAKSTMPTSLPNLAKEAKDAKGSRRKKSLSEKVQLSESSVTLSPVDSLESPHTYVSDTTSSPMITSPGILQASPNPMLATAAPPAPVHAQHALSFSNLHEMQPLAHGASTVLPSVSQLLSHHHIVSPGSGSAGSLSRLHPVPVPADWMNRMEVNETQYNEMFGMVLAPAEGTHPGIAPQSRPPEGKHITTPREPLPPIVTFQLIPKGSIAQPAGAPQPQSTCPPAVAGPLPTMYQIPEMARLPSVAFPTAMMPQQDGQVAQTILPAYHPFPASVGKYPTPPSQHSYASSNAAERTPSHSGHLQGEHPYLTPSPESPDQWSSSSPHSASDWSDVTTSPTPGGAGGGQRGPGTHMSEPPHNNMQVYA
Torsin-1A-interacting protein 2 (Homo sapiens), sequence (Q8NFQ8 whole entry, looked up): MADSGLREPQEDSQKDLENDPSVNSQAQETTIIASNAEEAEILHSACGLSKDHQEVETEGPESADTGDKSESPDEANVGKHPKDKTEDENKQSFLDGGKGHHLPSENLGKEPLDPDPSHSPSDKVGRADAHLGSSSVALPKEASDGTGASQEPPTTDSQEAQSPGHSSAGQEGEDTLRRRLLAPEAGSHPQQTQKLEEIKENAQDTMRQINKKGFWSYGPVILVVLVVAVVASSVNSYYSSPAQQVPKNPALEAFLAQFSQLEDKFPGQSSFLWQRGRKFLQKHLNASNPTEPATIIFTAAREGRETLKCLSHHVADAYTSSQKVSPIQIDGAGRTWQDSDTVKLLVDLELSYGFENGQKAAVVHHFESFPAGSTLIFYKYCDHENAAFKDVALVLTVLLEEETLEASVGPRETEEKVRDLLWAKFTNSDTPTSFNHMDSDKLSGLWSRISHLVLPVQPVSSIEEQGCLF

Regarding `C=CCN1C(=O)[C@]2(O[C@H](CCn3cc([C@H](O)c4ccccc4)nn3)[C@@H]([Si](C)(C)c3ccc(OC)cc3)[C@@H]2C)c2cc(NC(=O)c3ccc(OC)cc3)ccc21`, the composite z-score in [1] was -0.255; in experiment [2] it was 0.39; in experiment [3] it was -0.112; in [4] it was 0.141; in experiment [5], 0.603; in experiment [6] it was 0.0976. The composite z-score in experiment [7] was determined as 0.519; in experiment [9], 0.0019; in experiment [10], 0.0722; in experiment [11], 1.55; in [15], 0.744; in experiment [17], 0.0352. For the same molecule, the composite z-score was 0.423 in [18], 0.907 in experiment [19] and -0.152 in [20]. Also, the z-score in experiment [8] was -2.62 (inactive); in [12], 0.323 (inactive); in [13], -0.532 (inactive); in experiment [14], 0.567 (inactive); in experiment [16] it was 0.252 (inactive).

As for `CN(C)CCCCNC(=O)[C@H]1C[C@H]2C(=O)NCC(=O)N2[C@H]1c1ccc(O)cc1`, the composite z-score is -0.772 in experiment [1]; -1.42 in experiment [2]; -0.273 in [3]; -0.814 in experiment [4]; -0.929 in [5]; 0.68 in [6]. In addition, the composite z-score in [7] was 1.07; in experiment [9], 0.0525; in [10], -0.407; in experiment [11], 0.784; in experiment [15] it was 1.21; in [17], -0.189. Also, the composite z-score in [18] was 0.15; in experiment [19], 0.408; in experiment [20], -0.139. The z-score in [8] is 5.11 (inactive); in experiment [12], 0.873 (inactive); in experiment [13], 0.981 (inactive); in [14], 0.144 (inactive); in [16], 0.187 (inactive).

Regarding `CCCC=C(CCC)[C@@H](NC(=O)c1ccc(C(F)(F)F)cc1)c1ccc(C(F)(F)F)cc1`, the composite z-score was found to be 0.625 in experiment [1]; 0.629 in [2]; 0.171 in experiment [3]; 0.669 in experiment [4]; 1.57 in experiment [5]; 1.82 in [6]. Further, the composite z-score was 0.588 in experiment [7]; 1.04 in experiment [9]; -0.0965 in [10]; 1.41 in experiment [11]; 3.26 in experiment [15]; 0.315 in [17]. Also, the composite z-score in experiment [18] is -0.0005; in [19], 1.11; in [20] it was 0.208. Besides, the z-score is -4.76 (inactive) in experiment [8]; 1.13 (inactive) in experiment [12]; 1.17 (inactive) in experiment [13]; 1.23 (inactive) in experiment [14]; -0.35 (inactive) in experiment [16].

As to `C=CCC(OC(C)=O)[C@@H]1[C@@H](N(Cc2cccc3ccccc23)C(=O)Cc2ccc(OC)cc2)c2cc(OCCCO)ccc2N1C(=O)c1ccc2ccccc2c1` (stereo not given in full), the composite z-score in experiment [1] is 0.175; in experiment [2], 0.737; in experiment [3], -0.052; in experiment [4], 0.113; in experiment [5], -0.451; in experiment [6], -0.0627. Besides, the composite z-score in experiment [7] was -0.805; in experiment [9], 0.0737; in [10], -0.337; in experiment [11], 1.14; in experiment [15], 1.06; in experiment [17] it was -0.0042. For the same molecule, the composite z-score was 0.115 in experiment [18], 0.373 in [19] and -0.0967 in experiment [20]. The z-score in experiment [8] is -1.75 (inactive); in [12], -1.12 (inactive); in [13], 0.098 (inactive); in [14], -1.35 (inactive); in experiment [16], 1.1 (inactive).

For the molecule `Cc1ccc(N2C(=O)c3ccccc3[C@](C)(C(=O)NCCCN(C)C)[C@@H]2c2ccc(CO)cc2)nc1`, the composite z-score is 0.908 in [1]; -0.109 in [2]; -0.1 in experiment [3]; -0.436 in [4]; -0.676 in experiment [5]; -0.114 in [6]. Besides, the composite z-score in experiment [7] was 0.582; in experiment [9] it was 0.423; in experiment [10], -0.236; in [11], 0.409; in [15], 2.93; in [17], -0.0405. The composite z-score was -0.817 in experiment [18], -0.681 in [19] and -0.209 in experiment [20]. In addition, the z-score in [8] was 1.36 (inactive); in [12] it was -0.903 (inactive); in [13], -0.808 (inactive); in [14], -1.51 (inactive); in experiment [16], -0.677 (inactive).
